Reference: PubChem BioAssay AID2314 (National Center for Advancing Translational Sciences (NCATS), 2010)
The whole screen tested about 300,000 compounds, of which about 37,000 (12%) were called active. The list comes from a sample in which actives are over-represented; it also holds similar structures and randomly drawn compounds. Values without a mark were called inactive. Rule as the data show it: active = max response mostly above about 13% (no sharp cut-off); inactive = mostly below about 14%.

Assay: Cycloheximide Counterscreen for Small Molecule Inhibitors of Shiga Toxin; also: read at 38.3 µM for the half of the compounds with a filed dose; 0% is about no effect
Settings: cell reporter, cycloheximide protein synthesis inhibition counterscreen; hits give high values

Compound	max response
COc1cc(/C=C/C(=O)O)cc(S(=O)(=O)Nc2ccccc2C(=O)NCCc2ccccc2)c1OC	41.8% (active)
CS(=O)(=O)N(CC(=O)N/N=C/c1ccccn1)c1ccc(Oc2ccccc2)cc1	8.35%
COC(=O)C1=C(C)N(C)C(=O)NC1c1ccc([N+](=O)[O-])o1 (centres undefined)	-2.81%
Cc1nc2cc3c(cc2s1)OCO3	-2.58%
COc1ccc(C)cc1NC(=O)CSc1nc(SC)ns1	10.3%
CC(=O)c1cccc(NC(=O)CN2C(=O)c3cccnc3Oc3ccc(Cl)cc32)c1	8.12%
COc1ccccc1CNC(=O)c1cc(=O)c2ccccc2o1	28.7%
COC(=O)C1(C)NC(c2ccc(C)cc2)C2C(=O)N(c3ccc(F)cc3)C(=O)C21 (centres undefined)	1.36%
O=C(N/N=C/c1cccc([N+](=O)[O-])c1)c1ccncc1	11% (active)
CCN(CC)CCCNC(=S)N(CCO)Cc1cc2cc3c(cc2[nH]c1=O)OCO3	-1.33%
COc1ccc(/C(C)=N/NC(=O)c2ccc3nc[nH]c3c2)cc1	-2.63%
CCN(CC)CCNCC(=O)Nc1ccc(Oc2ccccc2)cc1	-2.52%
Cc1cc(C)cc(NC(=O)C2CCCN(S(=O)(=O)c3ccc4[nH]c(=O)ccc4c3)C2)c1 (centres undefined)	1.72%
O=C(CCCCCn1c(=S)[nH]c2cc3c(cc2c1=O)OCO3)N1CCN(c2ccc(F)cc2)CC1	10.7%
Nc1ccc(C(=O)Nc2ccccc2N)cc1	5.95%
CCC(C(=O)Nc1ccc2c(c1)OCCO2)c1ccccc1 (centres undefined)	19.2% (active)
C/C(CC(=O)Nc1ccc(Cl)cc1)=N\NC(=O)C(=O)NCCO	7.42%
O=C(Nc1nnc(C2CC2)s1)c1ccccn1	34.9% (active)
O=C(Nc1ccc(N2CCN(C(=O)c3ccccc3)CC2)c(Cl)c1)c1ncn[nH]1	-0.606%
CC(=O)N/C(=C/c1ccc(OC(F)F)cc1)C(=O)O	1.24%
COc1ccc(CN2CC(C(=O)NCCc3ccc(Cl)cc3)CC2=O)cc1 (centres undefined)	-3.25%
CC(C)CCn1cnc2c1c(=O)n(CC(=O)NC(N)=O)c(=O)n2Cc1ccccc1	-9.03%

Compound	max response
Clc1ccc(C[n+]2cc(-c3ccc(Cl)cc3)n3c2CCC3)cc1	1.82%
O=C(NCCC1=CCCCC1)C1CCN(Cc2cnn(-c3ccccc3)c2-n2cccc2)CC1	18.2%
Cc1cccc(C2=N/C(=C/c3cccs3)C(=O)O2)c1	29.6% (active)
Cc1cc(C)c2c(=O)[nH]c(SCC(=O)Nc3ccc(Br)cc3)nc2n1	-1.25%
O=C(Nc1ccccc1C(F)(F)F)c1cc(-c2ccc(O)cc2)on1	37.9% (active)
CCOC(=O)Cc1csc(NC(=O)CSc2nc(C)cc(=O)[nH]2)n1	-1.4%
CCCCC(C(=O)OCC(=O)c1ccc(OC)cc1)N1C(=O)c2ccccc2C1=O (centres undefined)	1.39%
Cc1cc(NC(=O)c2ccc(F)cc2)ccc1NC(=O)c1ccco1	9.36%
Oc1ccc(N=Nc2nccs2)c(O)c1	38% (active)
CCOc1ccc(C)cc1S(=O)(=O)NC1CCCCCC1	-2.48%
CC1CC(C)CN(CC(=O)N2c3ccccc3CCc3ccccc32)C1 (centres undefined)	-3.85%
CC(Oc1ccc(Br)cc1Br)C(=O)NC1CCCC1 (centres undefined)	-1.67%
Nc1nnnn1/N=C/c1cc([N+](=O)[O-])ccc1O	1.42%
C=CCn1c(C23CC4CC(CC(C4)C2)C3)n[nH]c1=S	-2.9%
COc1cccc(C(=O)c2cc3ccc(O)cc3oc2=O)c1	7.25%
O=C(Nc1ccc2ccccc2c1)/C(=C/c1cccc(Br)c1)NC(=O)c1ccco1	-5.2%
COc1ccc(CCNC(=O)c2cnc(Cl)c(Cl)c2)cc1	6.51%
CC(C)c1ccc(Cc2nnc(NCCCO)[nH]c2=O)cc1	12.2%
CC(=O)Cc1nsc(NC(=O)c2csc3c2CCCC3)n1	16.6% (active)
CC(C)CC(=O)Nc1ccc(Cc2ccncc2)cc1	-2.52%
CCOCCCNC(=O)c1ccc(CS(=O)(=O)c2cccc(C(F)(F)F)c2)o1	-3%
CS/C(=C\C(=O)c1ccco1)Nc1ccccc1Cl	38.1% (active)

Compound	max response
Cc1cc(N2CCCC2)n2nc(C)c(-c3ccccc3)c2n1	6.19%
Cc1ccc(-c2noc(CSc3nnc(-c4ccncc4)n3-c3ccc(F)cc3)n2)cc1	0.685%
Cc1ccc(OCCCC(=O)N2CCOCC2)c(C)c1	51.4% (active)
COc1ccccc1C(=O)NNC(=O)c1ccc(NC(=O)c2ccccc2)cc1	-2.29%
Cc1nc(NC(=O)c2ccc3c(c2)OCCO3)ccc1Br	57.9% (active)
Cc1ccc(Nc2nc(-c3sc(NC(=O)c4ccccc4)nc3C)cs2)cc1	8.35%
O=C(Nc1ccccc1)N1CCN(C(=O)Nc2ccccc2)CC1	-0.439%
O=[N+]([O-])C(=c1ccc2c(c1)N1C3=C(CCCC3)CC3CCCCC31N=2)[N+](=O)[O-] (centres undefined)	6.06%
COc1ccc(C2=NN(c3ccccc3)C(c3cccs3)C2)cc1 (centres undefined)	0.803%
C[C@H](NC(=O)OC(C)(C)C)c1nnc(SCC(N)=O)o1	1.54%
CCn1c(Cc2cccs2)nnc1SCC(=O)c1ccc(C)cc1	35.4% (active)
CC(=O)N1CCc2c(sc(NC(=O)CCS(=O)(=O)c3ccccc3)c2C#N)C1	6.75%
CCN(CC)S(=O)(=O)c1ccc(N2CCN(C)CC2)c(NC(=O)Nc2ccccc2F)c1	-3.4%
Cc1cc(=O)[nH]c(Nc2cccc(Br)c2)n1	-1.7%
CC(=O)Nc1ccc(NC(=O)CCCNC(=O)c2ccc(Cl)cc2)cc1	-0.304%
CN(C)c1ccc(N/C=C/C(=O)C(F)(F)F)cc1	55.6% (active)
COCCCNC(=S)N1CCCC(c2nc3cc(C)c(C)cc3[nH]2)C1 (centres undefined)	13.5%
COc1ccc(S(=O)(=O)N2CCC(C(=O)NCCC(=O)NCc3cccc(OC)c3)CC2)cc1	-2.91%
Cn1c(CSCC(=O)Nc2ccccc2)nnc1SCc1ccccc1	1.76%
C/C(=N\NS(=O)(=O)c1ccc(Cl)cc1)c1ccc(NC(=O)c2ccco2)cc1	34.2% (active)
